# Laboratory results from ChEMBL document CHEMBL3988442, “University of Dundee, Small-Polar-MMV Screening Library” (2021).
# Biological target: T1, Tyrosyl-tRNA synthetase, putative (Trypanosoma cruzi (strain CL Brener)) (UniProt Q4DSP6)
# T1 sequence (whole entry): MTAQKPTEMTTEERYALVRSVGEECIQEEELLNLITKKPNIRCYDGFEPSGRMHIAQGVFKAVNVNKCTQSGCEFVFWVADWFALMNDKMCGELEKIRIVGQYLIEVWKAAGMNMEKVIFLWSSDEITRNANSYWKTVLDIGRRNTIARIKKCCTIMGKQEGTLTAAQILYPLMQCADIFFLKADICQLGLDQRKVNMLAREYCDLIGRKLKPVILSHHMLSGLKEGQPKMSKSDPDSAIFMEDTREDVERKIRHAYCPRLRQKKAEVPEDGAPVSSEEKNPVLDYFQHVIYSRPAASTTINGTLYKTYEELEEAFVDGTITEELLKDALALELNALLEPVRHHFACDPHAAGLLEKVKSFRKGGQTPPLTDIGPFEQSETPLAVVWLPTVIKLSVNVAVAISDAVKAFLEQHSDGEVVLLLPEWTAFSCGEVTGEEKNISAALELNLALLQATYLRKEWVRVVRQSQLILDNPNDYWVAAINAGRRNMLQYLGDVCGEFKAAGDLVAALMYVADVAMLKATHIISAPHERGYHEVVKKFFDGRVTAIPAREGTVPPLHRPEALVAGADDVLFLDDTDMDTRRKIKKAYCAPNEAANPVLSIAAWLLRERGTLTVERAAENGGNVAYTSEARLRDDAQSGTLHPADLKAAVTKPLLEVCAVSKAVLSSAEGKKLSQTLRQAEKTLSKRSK
# Test: Trypanosoma cruzi tyrosyl tRNA synthetase (TcYRS) SOP
# Format: functional
# Parameters: scale not given: direction of the effect not stated beside the values
# Details: 30 µM
row,Compound,Percent Effect
1,Cc1nc[nH]c1CN1CCN(C(=O)c2cccs2)[C@H]2CS(=O)(=O)C[C@H]21,14.6%
2,Cc1ccc(CCC(=O)N2CCCC(n3cncn3)C2)c(C)c1 (stereo not drawn),2.56%
3,Cc1cc(-c2nn(C)c(Cl)c2CN2CCOCC2CC(=O)O)no1 (stereo not drawn),12.2%
4,CCc1nc(CN2CCCN(C(=O)c3cn[nH]c3CC)CC2)cs1,13.2%
5,CCC(=O)N1CCC(Cc2nccnc2Nc2ccccn2)CC1,-2.5%
6,Cn1cc(NC(=O)N2CCC(NS(C)(=O)=O)CC2)ccc1=O,-13.2%
7,CC(C)CC(=O)N1C[C@@H]2CCN(c3ncccn3)C[C@@H]2C1,-10%
8,CN(Cc1ccc2c(c1)OCCO2)C(=O)Cn1ccccc1=O,7.69%
9,Cc1ccc(N2CCC3(CCCN(C(=O)c4cccnc4)C3)C2)nn1 (stereo not drawn),-10.3%
10,O=C(c1cc[nH]n1)N1CCCC(c2cccc(-n3ccnc3)n2)C1 (stereo not drawn),12.5%
11,COC(=O)C1CCN(C(=O)c2ccc(N(C)S(C)(=O)=O)c(C)c2)CC1,2.44%
12,CC(=O)N(Cc1ncc(C)o1)C1CCN(CCCc2cnn(C)c2)C1 (stereo not drawn),12.8%
13,O=C(c1ccc(F)cc1Cl)N1CCC(Nc2cccnn2)CC1,18.8%
14,Cc1cc(CNc2cc(Cl)ccc2OCCS(C)(=O)=O)no1,10.8%
15,CN1[C@H](Cn2cccn2)C[C@@H]2CN(C(=O)Cc3cccs3)CC[C@@H]21,0%
16,Cc1cccc(CN2C[C@@H]3COC[C@]3(CNC(=O)c3ccsc3)C2)n1,12.8%
17,COc1ccc(C2CC(=O)Nc3c2nc2n3CCCC2)cc1OC (stereo not drawn),14.6%
18,CN(C)CCN1CCC2(CCN(C(=O)c3ccc(F)cc3)CC2)C1=O,12.5%
